Inconclusive results are not listed. Activity calls are given as the source filed them. Unless noted, calls follow the shape of the dose curve; as a rule, active = well fitted cell-killing curve with a large enough effect; inconclusive = small, poorly fitted or top-dose-only effect, or effect the other way; inactive = no such curve, though single readings can be large or run the other way.

Our source for the Potency, Z-AUC and z-score values is PubChem BioAssay (NCATS).

A short description of experiment [1]: Quantitative High-Throughput drug screen in 47 multiple myeloma cell lines against the NCATS MIPE library collection: KMS34_JCRB cell viability assay (AID 1918985). Also: nearly all actives have a fitted effect of over 40% in size. Also: potency is read from the fitted curve at half-maximal effect. In a few lines:
(§1)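 500 cells/well; MIPE 4.0 drugs pin-transferred; 48 h, 37C, 5% CO2. CellTiter-Glo, 5 min RT, luminescence. Controls: DMSO 100%, media 0%.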

Experiment [2] can be described thus: Quantitative High-Throughput drug screen in 47 multiple myeloma cell lines against the NCATS MIPE library collection: OCIMY7_PLB cell viability assay (AID 1918987). Also: nearly all actives have a fitted effect of over 65% in size. Also: potency is read from the fitted curve at half-maximal effect. In a few lines: as §1
A short description of experiment [3]: Quantitative High-Throughput drug screen in 47 multiple myeloma cell lines against the NCATS MIPE library collection: OCIMY5_PLB cell viability assay (AID 1918988). Also: nearly all actives have a fitted effect of over 65% in size. Also: potency is read from the fitted curve at half-maximal effect. In a few lines: as §1
Experiment [4] can be described thus: Quantitative High-Throughput drug screen in 47 multiple myeloma cell lines against the NCATS MIPE library collection: OPM1_PLB cell viability assay (AID 1918989). Also: nearly all actives have a fitted effect of over 40% in size. Also: potency is read from the fitted curve at half-maximal effect. A digest of the protocol:
as §1

A short description of experiment [5]: Quantitative High-Throughput drug screen in 47 multiple myeloma cell lines against the NCATS MIPE library collection: U266_ATCC cell viability assay (AID 1919864). Also: nearly all actives have a fitted effect of over 35% in size. Also: potency is read from the fitted curve at half-maximal effect. A digest of the protocol:
as §1

A short description of experiment [6]: Quantitative High-Throughput drug screen in 47 multiple myeloma cell lines against the NCATS MIPE library collection: XG6_PLB cell viability assay (AID 1919865). Also: potency is read from the fitted curve at half-maximal effect; nearly all actives have a fitted effect of over 40% in size. In a few lines:
as §1

Experiment [7] is described as follows: Quantitative High-Throughput drug screen in 47 multiple myeloma cell lines against the NCATS MIPE library collection: XG1_PLB cell viability assay (AID 1919866). Also: nearly all actives have a fitted effect of over 35% in size. Also: potency is read from the fitted curve at half-maximal effect. In a few lines: as §1
A short description of experiment [8]: Quantitative High-Throughput drug screen in 47 multiple myeloma cell lines against the NCATS MIPE library collection: VP6_DJ cell viability assay (AID 1919867). Also: nearly all actives have a fitted effect of over 40% in size. Also: potency is read from the fitted curve at half-maximal effect. In a few lines:
as §1

Experiment [9] in a line: Quantitative High-Throughput drug screen in 47 multiple myeloma cell lines against the NCATS MIPE library collection: PE2_PLB cell viability assay (AID 1919869). Also: nearly all actives have a fitted effect of over 35% in size. Also: potency is read from the fitted curve at half-maximal effect. A digest of the protocol:
as §1

A short description of experiment [10]: Quantitative High-Throughput drug screen in 47 multiple myeloma cell lines against the NCATS MIPE library collection: PCM6_Riken cell viability assay (AID 1919870). Also: nearly all actives have a fitted effect of over 30% in size. Also: potency is read from the fitted curve at half-maximal effect. A digest of the protocol: as §1
A short description of experiment [11]: Quantitative High-Throughput drug screen in 47 multiple myeloma cell lines against the NCATS MIPE library collection: RPMI8226_ATCC cell viability assay (AID 1919871). Also: potency is read from the fitted curve at half-maximal effect; nearly all actives have a fitted effect of over 30% in size. A digest of the protocol: as §1
Experiment [12] can be described thus: Quantitative High-Throughput drug screen in 47 multiple myeloma cell lines against the NCATS MIPE library collection: OPM2_DSMZ cell viability assay (AID 1919872). Also: nearly all actives have a fitted effect of over 30% in size. Also: potency is read from the fitted curve at half-maximal effect. In a few lines: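 Myeloma cells (500 per well) were exposed to MIPE 4.0 compounds by pin transfer and incubated 48 hours at 37C, 5% CO2. Viability was read as ATP by CellTiter-Glo luminescence, normalised to DMSO (100%) and media-only (0%) wells.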

Experiment [13] is described as follows: Quantitative High-Throughput drug screen in 47 multiple myeloma cell lines against the NCATS MIPE library collection: KMS11_JCRBsus cell viability assay (AID 1919873). Also: nearly all actives have a fitted effect of over 50% in size. Also: potency is read from the fitted curve at half-maximal effect. A digest of the protocol:
as §1

Experiment [14] is described as follows: Quantitative High-Throughput drug screen in 47 multiple myeloma cell lines against the NCATS MIPE library collection: KMS28BM_JCRB cell viability assay (AID 1919874). Also: potency is read from the fitted curve at half-maximal effect; nearly all actives have a fitted effect of over 35% in size. A digest of the protocol:
as §1

Experiment [15] in a line: qHTS drug screen for cell cycle checkpoint inhibitors in PARPi-resistant BRCA-mutant ovarian cancer cell lines. (AID 1963452; calls by dose curve). The following applies: PEO1/OlaR viability, CellTiter-Glo luminescence, 96 h, stronger effect = lower value. A digest of the protocol: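 PEO1, PEO4 and PEO1/OlaR ovarian cancer cells, 600 per well, exposed 96 h at 37C to a dilution series. Viability read by CellTiter-Glo luminescence, normalized to DMSO and empty wells; activity summarized as Z-AUC.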
In general terms: Quantitative high-throughput screening tests each substance at several concentrations.

Experiment [16] can be described thus: Quantitative High-Throughput drug screen in 47 multiple myeloma cell lines against the NCATS MIPE library collection: UTMC2_PLB cell viability assay (AID 1919868). Also: nearly all actives have a fitted effect of over 55% in size. Also: potency is read from the fitted curve at half-maximal effect. The following applies: CellTiter-Glo ATP luminescence, 48 h; viability (% of DMSO control): at 45.8 µM (top of the series) unless noted. In a few lines: as §1
In general terms: Cellular ATP, detected with luciferase, serves as a proxy for viable cell number.

Experiment [17] in a line: Quantitative High-Throughput drug screen in 47 multiple myeloma cell lines against the NCATS MIPE library collection: SKMM1_PLB cell viability assay (AID 1919863). The following applies: SKMM1 myeloma viability, CellTiter-Glo ATP, 48 h; viability: stronger effect = lower value. In a few lines:
as §1

The nature of experiment [18]: qHTS for identification of novel therapeutic agents for treatment of microphthalmiaassociated transcription factor (MiT) renal cell carcinoma (RCC) (AID 1963991; calls by dose curve; also: potency is read from the fitted curve at half-maximal effect). As to conditions: CellTiter-Glo, 48 h; for Potency: active = Z-AUC below -0.8 in all three lines; for z-score: stronger effect = lower value. In a few lines: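 Three TFE3-fusion RCC lines (UOK109, UOK124, UOK145), 500 cells/well in complete medium, were treated with MIPE 4.0 compounds for 48 hours at 37 C. Viability was by CellTiter-Glo luminescence, normalized to DMSO (100%) and empty wells (0%); curves fitted over 11 concentrations.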

The mark [19] stands for this setting: measured here: PEO1 parental Z-AUC.
The mark [20] stands for this setting: TFE3-RCC UOK109 viability, measured here: UOK109 Z-AUC.
Setting [21] is: TFE3-RCC viability, measured here: UOK124 Z-AUC.
Setting [22] is: TFE3-RCC viability, measured here: UOK145 Z-AUC.

As for `Cc1nc(Nc2n[nH]c3c2CN(C(=O)N[C@H](CN(C)C)c2ccccc2)C3(C)C)c2sccc2n1`, the Potency in [1] was 469 nM (active); in experiment [2], 209 nM (active); in [3], 662 nM (active); in experiment [4], 469 nM (active); in experiment [5], 526 nM (active); in experiment [6] it was 372 nM (active). The Potency was 296 nM (active) in experiment [7]; 372 nM (active) in experiment [8]; 833 nM (active) in experiment [9]; 1870 nM (active) in experiment [10]; 1320 nM (active) in [11]; 3720 nM (active) in experiment [12]. In addition, the Potency in [13] and in experiment [14] was 37.2 nM (active) in each case. The Z-AUC in experiment [15] is -0.766 (inactive); in experiment [15] (setting [19]) it was -0.524; in [15] (measured here: PEO4 Z-AUC), -1.06.

For the compound `COc1cc(OC2CCN(C)CC2)ccc1Nc1ncc2c(n1)n(C1CCCC1)c(=O)n2C`, the Potency in experiment [1] is 16600 nM (active); in [2] it was 2960 nM (active); in experiment [3], 9350 nM (active); in [4], 7430 nM (active); in [5], 14800 nM (active); in experiment [6], 4690 nM (active). Moreover, the Potency was 4180 nM (active) in experiment [8]; 7430 nM (active) in experiment [16]; 9350 nM (active) in experiment [9]; 10500 nM (active) in experiment [10]; 16600 nM (active) in experiment [13]; 16600 nM (active) in experiment [14]. Moreover, the Z-AUC was 0.704 (inactive) in [15], 0.287 in experiment [15] (setting [19]) and 0.275 in experiment [15] (measured here: PEO4 Z-AUC).

As for `COC(=O)Nc1nc2ccc(C(=O)c3ccc(F)cc3)cc2[nH]1`, the Potency in experiment [1] was 935 nM (active); in [2], 296 nM (active); in [3] it was 469 nM (active); in [4], 590 nM (active); in experiment [17], 469 nM (active); in experiment [7], 332 nM (active). In addition, the Potency in [8] is 935 nM (active); in experiment [10], 743 nM (active); in experiment [11] it was 1870 nM (active); in [12], 935 nM (active); in experiment [13] it was 296 nM (active); in experiment [14], 332 nM (active). Besides, the Potency in experiment [18] (TFE3-RCC UOK109 viability) was 1870 nM (active). For the same compound, the Z-AUC in [15] was -0.379 (inactive); in experiment [15] (setting [19]) it was -1.33; in experiment [15] (measured here: PEO4 Z-AUC) it was -1.13. The z-score in experiment [18] (setting [20]) is -1.13; in experiment [18] (setting [21]), -1.2; in [18] (setting [22]), -0.98.

With `CN1CC[C@@H](c2c(O)cc(O)c3c(=O)cc(-c4ccccc4Cl)oc23)[C@@H](O)C1`, the Potency in experiment [1] was 74.3 nM (active); in experiment [2] it was 29.6 nM (active); in experiment [3], 66.2 nM (active); in experiment [4], 83.3 nM (active); in experiment [5], 166 nM (active); in experiment [8] it was 52.6 nM (active). For the same compound, the Potency in experiment [16] was 83.3 nM (active); in experiment [9], 66.2 nM (active); in [10], 83.3 nM (active); in experiment [11] it was 235 nM (active); in experiment [12], 118 nM (active); in [13], 66.2 nM (active). Moreover, the results for the Potency in experiment [14] and in [18] (TFE3-RCC UOK109 viability) were 93.5 nM (active) and 118 nM (active), respectively. Moreover, the Z-AUC in experiment [15] was -0.536 (inactive); in experiment [15] (setting [19]) it was -1.36; in [15] (measured here: PEO4 Z-AUC), -1.16. The z-score was -2.54 in [18] (setting [20]), -1.53 in experiment [18] (setting [21]) and -2.13 in experiment [18] (setting [22]).

With `CCOc1ccccc1OCCNC(C)Cc1ccc(OC)c(S(N)(=O)=O)c1` (stereo unspecified), the Potency result in experiment [1], in experiment [2], in [3], in [4], in [5] and in experiment [7] was “inactive” each time. Besides, the Potency entry in experiment [8], in experiment [16], in [9], in experiment [10], in experiment [12] and in experiment [13] was “inactive” in each case. The values for the z-score in experiment [18] (setting [20]), in [18] (setting [21]) and in [18] (setting [22]) were -0.0547, 0.341 and 2.03, respectively.
